# From PubChem BioAssay AID540350 (National Center for Advancing Translational Sciences (NCATS), 2011)
# The other results are listed elsewhere or left out. Inconclusive results are not listed. Activity calls are given as the source filed them. The call rests on the fitted dose curve; in most records, active means well fitted inhibition curve with a large enough effect; inconclusive means small, poorly fitted or top-dose-only effect; inactive means no such curve, though single readings can be large or run the other way.
# Target: 4'-phosphopantetheinyl transferase Sfp (Bacillus subtilis (strain 168)) (UniProt P39135)
# Experiment: qHTS Assay for Inhibitos of Bacillus subtilis Sfp phosphopantetheinyl transferase (PPTase): Chemistry Optimization Followup
# Conditions: purified Sfp PPTase enzyme activity
# Description: The covalent attachment of a phosphopantetheinyl (4'-PP) arm to a variety of synthases and other proteins is a key posttranslational protein modification. The 4'-PP is installed on the proteins post-translationally from coenzyme A (CoA) on a conserved serine residue by action of phosphopantetheinyl transferase (PPTase) enzymes. Phosphopantetheinylation is essential for synthase activity, and removal of the PPTase gene precludes natural product synthesis in microorganisms, or in the case of fatty acid biosynthesis, renders the organism unviable. PPTase enzymes belong to a distinct structural superfamily. Within bacteria, these enzymes are grouped into two classes based upon primary structure, the AcpS-Type and Sfp-Type PPTases.
# Sfp-type PPTases, corresponding to an activator of surfactin production in Bacillus subtilis, are responsible for modifying type I polyketide and nonribosomal peptide synthases of prokaryotes. Sfp-type PPTases are responsible for the activation of a variety of pathogen-associated virulence factors. Among these compounds are toxins such as mycolactone from Mycobacterium ulcerans, siderophores such as vibriobactin from Vibrio cholerae or mycobactin from Mycobacterium tuberculosis, as well as the mycolic acids which form the waxy cell wall of Mycobacteria. The biosyntheses of these natural products are considered attractive targets for drug design.
# In search of small molecule Sfp-PPTase inhibitors, a fluorescence quenching assay was developed for detection of Bacillus subtilis Sfp-PPTase enzymatic activity in a miniaturized high-throughput format. The consensus ybbr acceptor peptide […] was N-terminally labeled with Black Hole Quencher-2 (BHQ-2) and used in combination with rhodamine-labeled coenzyme A as a co-substrate.
# Inhibition of Sfp-PPTase was detected by recording the fluorescence intensity change over a 30-minute reaction period at a 525 nm excitation and 598 nm emission. Reagents were supplied by Michael Burkart and Timothy Foley, University of California at San Diego.
# NIH Chemical Genomics Center [NCGC]
# NIH Molecular Libraries Probe Centers Network [MLPCN]
# Assay Submitter (PI): Michael Burkart, University of California, San Diego
# 3 uL of Sfp-PPTase enzyme (final concentration 15 nM) and 1 uL of substrate mixture (final concentration for rhodamine-CoA and BHQ-2-YbbR 5 uM and 12.5 uM, respectively) dispensed in columns 1, 2, 5 - 48. Columns 1 and 2 used to generate neutral control (uninhibited reaction)
# Three uL of reagents, consisting of buffer (in columns 3 and 4 as negative control) and Sfp-PPTase (in columns 1, 2, 5 - 48) were dispensed into 1,536-well Greiner black solid bottom plate. Compounds (23 nL) were transferred via Kalypsys pintool equipped with 1,536-pin array. The plate was incubated for 15 min at room temperature, followed by the addition of 1 uL substrate to start the reaction. The plate was then centrifuged at 1000 rpm for 15 seconds, and the fluorescence intensity recorded on a ViewLux High-throughput CCD imager (Perkin-Elmer) using standard BODIPY optics (525 nm excitation and 598 nm emission). The plate was then incubated for 30 minutes, and a second read on the ViewLux was performed. The fluorescence intensity difference over the 30-minute period was used to calculate the respective reaction rate for each well.
row,Structure (SMILES),Potency
1,Cc1cc(C)nc(NC(=S)N2CCN(c3ccc4nonc4c3)CC2)c1,7440 nM (active)
2,Cc1cc(C)nc(NC(=S)N2CCN(c3ccc(Cl)cc3C(F)(F)F)CC2)c1,2960 nM (active)
3,Cc1cc(C)nc(NC(=S)N2CCN(c3cccc(C#N)c3)CC2)c1,5910 nM (active)
4,Cc1cc(C)nc(NC(=S)N2CCN(c3cccc(C(F)(F)F)c3)CC2)c1,1670 nM (active)
5,Cc1ccc(N2CCN(C(=S)Nc3cc(C)ccn3)CC2)cc1,6630 nM (active)
6,Cc1cc(C)nc(NC(=S)N2CCN(c3ccc(Cl)cc3F)CC2)c1,1870 nM (active)
7,COc1ccnc(NC(=S)N2CCN(c3ncc(C(F)(F)F)cc3Cl)CC2)c1,2640 nM (active)
